# Measured values taken from the supplement of paper PMC10849652.
# The full data set covers some 7,900 targets. This sample favours those with a hit. About 0.6% of all pairs of compound and target were hits. Unmarked numbers belong to inactive results.
# Columns and labels:
# Assay in all cases: log2 fold change, soluble protein after heating vs DMSO (PISA); higher = thermal stabilisation; K562 cells, 10 uM, 30 min; active = over 0.2 and 3.5 SD of the protein, either way, in both replicates (recomputed)
# sotrastaurin = compound: CN1CCN(c2nc(C3=C(c4c[nH]c5ccccc45)C(=O)NC3=O)c3ccccc3n2)CC1 [sotrastaurin]
# In short: (§1)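 Values are thermal stability changes relative to control samples and are taken from duplicates. They are stated as log2 fold changes. Before quantification by TMTpro 16plex LC-MS/MS with equalised channel sums, K562 cells at 2×10^6 cells/mL were treated with 10 μM compound for 30 min, heated in aliquots for 3 min across 48°C-58°C, pooled, extracted in PBS with 0.5% NP-40 at 4°C, and centrifuged at 21,000xg for 90 min to give the soluble supernatant.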
# Tubastatin A = compound: CN1CCc2c(c3ccccc3n2Cc2ccc(C(=O)NO)cc2)C1 [Tubastatin A]
# In short: as §1
# [1] = compound: CNC(=O)C1=CC=CC=C1NC2=NC(=NC=C2Cl)NC3=C(C=C(C=C3)N4CCOCC4)OC
# In short: as §1
# defactinib = compound: CNC(=O)c1ccc(Nc2ncc(C(F)(F)F)c(NCc3nccnc3N(C)S(C)(=O)=O)n2)cc1 [defactinib]
# In short: as §1
# [2] = compound: COC(=O)[C@H](CCSC)NC(=O)C1=C(C=C(C=C1)NC[C@H](CS)N)C2=CC=CC=C2
# In short: as §1
# saracatinib = compound: CN1CCN(CCOc2cc(OC3CCOCC3)c3c(Nc4c(Cl)ccc5c4OCO5)ncnc3c2)CC1 [saracatinib]
# In short: as §1
# rucaparib = compound: CNCc1ccc(-c2[nH]c3cc(F)cc4c3c2CCNC4=O)cc1 [rucaparib]
# In short: as §1
# [3] = compound: CNc1nc(-c2ccc3c(N)n[nH]c3c2)cc(N2C[C@@H](C(=O)NC3CCCCC3)CC[C@H]2C)n1
# In short: as §1
# encorafenib = compound: COC(=O)N[C@@H](C)CNc1nccc(-c2cn(C(C)C)nc2-c2cc(Cl)cc(NS(C)(=O)=O)c2F)n1 [encorafenib]
# In short: as §1
# alvocidib = compound: CN1CC[C@H](c2c(O)cc(O)c3c(=O)cc(-c4ccccc4Cl)oc23)[C@H](O)C1 [alvocidib]
# In short: as §1
# Chain of UniProt P18887 (P18887 whole entry, looked up): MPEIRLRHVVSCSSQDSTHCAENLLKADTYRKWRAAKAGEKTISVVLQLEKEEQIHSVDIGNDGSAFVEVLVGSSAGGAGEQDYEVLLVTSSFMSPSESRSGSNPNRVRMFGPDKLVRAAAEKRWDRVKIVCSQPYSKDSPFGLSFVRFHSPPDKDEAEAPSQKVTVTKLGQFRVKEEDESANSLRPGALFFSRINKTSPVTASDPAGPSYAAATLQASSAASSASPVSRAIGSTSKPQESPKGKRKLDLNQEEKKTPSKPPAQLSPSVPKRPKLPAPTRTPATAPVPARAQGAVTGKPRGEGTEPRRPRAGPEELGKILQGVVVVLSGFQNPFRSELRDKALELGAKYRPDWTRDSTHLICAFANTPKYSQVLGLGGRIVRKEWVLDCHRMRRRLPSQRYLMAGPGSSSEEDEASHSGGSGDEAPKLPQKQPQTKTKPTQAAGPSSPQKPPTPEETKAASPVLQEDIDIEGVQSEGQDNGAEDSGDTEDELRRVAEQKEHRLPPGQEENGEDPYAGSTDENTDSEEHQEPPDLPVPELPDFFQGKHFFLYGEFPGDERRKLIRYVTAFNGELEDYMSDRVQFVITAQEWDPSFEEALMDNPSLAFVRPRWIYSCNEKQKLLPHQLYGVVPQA
# Chain of UniProt Q9NQ34 (Q9NQ34 whole entry, looked up): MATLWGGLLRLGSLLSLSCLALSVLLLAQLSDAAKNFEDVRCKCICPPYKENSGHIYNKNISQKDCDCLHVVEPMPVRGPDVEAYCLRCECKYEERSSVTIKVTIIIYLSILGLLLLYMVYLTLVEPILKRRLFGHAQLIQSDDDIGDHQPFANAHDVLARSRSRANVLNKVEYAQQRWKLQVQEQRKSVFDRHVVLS
# Chain of UniProt P49815 (P49815 whole entry, looked up): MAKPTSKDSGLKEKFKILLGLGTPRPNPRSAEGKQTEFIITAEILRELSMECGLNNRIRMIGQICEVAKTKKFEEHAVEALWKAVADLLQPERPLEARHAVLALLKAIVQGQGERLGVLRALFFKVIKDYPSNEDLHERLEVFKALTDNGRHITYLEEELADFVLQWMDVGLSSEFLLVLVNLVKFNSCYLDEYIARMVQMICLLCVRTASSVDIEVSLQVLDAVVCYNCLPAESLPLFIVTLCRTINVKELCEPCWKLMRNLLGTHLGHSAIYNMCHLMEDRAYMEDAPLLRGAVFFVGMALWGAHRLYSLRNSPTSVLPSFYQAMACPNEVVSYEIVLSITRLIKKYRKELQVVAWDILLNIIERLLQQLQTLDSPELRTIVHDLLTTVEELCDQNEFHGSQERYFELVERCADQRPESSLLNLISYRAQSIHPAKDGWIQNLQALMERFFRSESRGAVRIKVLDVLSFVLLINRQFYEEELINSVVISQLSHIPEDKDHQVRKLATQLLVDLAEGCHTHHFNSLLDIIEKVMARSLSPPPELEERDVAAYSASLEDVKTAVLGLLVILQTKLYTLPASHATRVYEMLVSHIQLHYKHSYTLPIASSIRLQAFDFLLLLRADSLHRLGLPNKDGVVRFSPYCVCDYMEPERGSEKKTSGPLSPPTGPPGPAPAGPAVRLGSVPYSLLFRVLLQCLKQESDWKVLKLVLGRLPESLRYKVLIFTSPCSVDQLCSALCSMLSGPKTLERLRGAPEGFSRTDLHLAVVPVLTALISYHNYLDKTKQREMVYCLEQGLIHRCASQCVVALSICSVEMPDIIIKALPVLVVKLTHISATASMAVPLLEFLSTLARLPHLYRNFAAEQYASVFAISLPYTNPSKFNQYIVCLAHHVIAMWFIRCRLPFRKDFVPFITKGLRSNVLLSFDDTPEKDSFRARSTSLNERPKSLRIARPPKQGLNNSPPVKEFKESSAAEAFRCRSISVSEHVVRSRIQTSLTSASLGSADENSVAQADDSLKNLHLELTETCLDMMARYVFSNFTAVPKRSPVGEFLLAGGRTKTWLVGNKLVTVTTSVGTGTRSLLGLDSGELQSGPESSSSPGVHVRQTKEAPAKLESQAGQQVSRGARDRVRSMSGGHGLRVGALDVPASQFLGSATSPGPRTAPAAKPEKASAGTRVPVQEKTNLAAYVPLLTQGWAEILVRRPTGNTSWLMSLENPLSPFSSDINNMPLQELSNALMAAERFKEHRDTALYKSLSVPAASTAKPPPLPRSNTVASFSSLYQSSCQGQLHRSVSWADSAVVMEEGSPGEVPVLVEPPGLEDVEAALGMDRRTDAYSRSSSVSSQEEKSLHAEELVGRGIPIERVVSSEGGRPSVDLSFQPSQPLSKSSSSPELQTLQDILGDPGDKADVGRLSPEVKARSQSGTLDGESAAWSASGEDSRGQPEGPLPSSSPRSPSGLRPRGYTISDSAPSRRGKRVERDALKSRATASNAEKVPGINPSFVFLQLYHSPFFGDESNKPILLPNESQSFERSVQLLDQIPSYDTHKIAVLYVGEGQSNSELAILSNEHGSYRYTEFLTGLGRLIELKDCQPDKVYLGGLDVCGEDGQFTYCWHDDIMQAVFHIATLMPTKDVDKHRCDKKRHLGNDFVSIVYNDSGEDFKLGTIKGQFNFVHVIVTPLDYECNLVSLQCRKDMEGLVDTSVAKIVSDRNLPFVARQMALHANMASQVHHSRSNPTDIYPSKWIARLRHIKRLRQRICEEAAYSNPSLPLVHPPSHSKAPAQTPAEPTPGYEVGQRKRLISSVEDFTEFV
# Chain of UniProt Q7Z3V4 (Q7Z3V4 whole entry, looked up): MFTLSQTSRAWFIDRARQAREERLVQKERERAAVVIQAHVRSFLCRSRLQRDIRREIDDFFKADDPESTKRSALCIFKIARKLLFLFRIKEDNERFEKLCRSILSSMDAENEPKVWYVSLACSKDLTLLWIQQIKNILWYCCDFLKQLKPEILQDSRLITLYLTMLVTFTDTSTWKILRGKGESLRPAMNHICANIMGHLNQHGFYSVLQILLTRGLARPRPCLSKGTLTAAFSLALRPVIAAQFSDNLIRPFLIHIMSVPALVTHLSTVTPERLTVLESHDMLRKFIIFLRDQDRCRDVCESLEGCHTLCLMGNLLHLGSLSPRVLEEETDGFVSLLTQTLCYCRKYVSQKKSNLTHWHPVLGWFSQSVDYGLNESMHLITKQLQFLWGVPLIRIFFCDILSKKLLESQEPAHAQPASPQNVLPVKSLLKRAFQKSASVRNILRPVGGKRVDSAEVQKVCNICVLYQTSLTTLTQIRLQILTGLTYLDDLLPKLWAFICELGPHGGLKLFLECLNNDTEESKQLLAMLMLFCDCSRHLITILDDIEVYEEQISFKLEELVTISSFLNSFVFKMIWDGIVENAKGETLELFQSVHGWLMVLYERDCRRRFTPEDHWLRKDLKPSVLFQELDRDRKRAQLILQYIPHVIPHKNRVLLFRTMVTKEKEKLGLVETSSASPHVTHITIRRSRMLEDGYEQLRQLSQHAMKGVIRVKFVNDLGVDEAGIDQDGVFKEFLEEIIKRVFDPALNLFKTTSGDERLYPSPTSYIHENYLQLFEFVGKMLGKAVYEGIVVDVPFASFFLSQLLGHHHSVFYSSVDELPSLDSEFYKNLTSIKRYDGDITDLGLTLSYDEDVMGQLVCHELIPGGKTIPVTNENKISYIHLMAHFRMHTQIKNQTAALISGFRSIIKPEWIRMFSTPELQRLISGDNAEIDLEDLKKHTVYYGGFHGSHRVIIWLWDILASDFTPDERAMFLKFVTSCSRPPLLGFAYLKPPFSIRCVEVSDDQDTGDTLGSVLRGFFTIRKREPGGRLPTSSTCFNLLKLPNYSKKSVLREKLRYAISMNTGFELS
# Chain of UniProt Q96ET8 (Q96ET8 whole entry, looked up): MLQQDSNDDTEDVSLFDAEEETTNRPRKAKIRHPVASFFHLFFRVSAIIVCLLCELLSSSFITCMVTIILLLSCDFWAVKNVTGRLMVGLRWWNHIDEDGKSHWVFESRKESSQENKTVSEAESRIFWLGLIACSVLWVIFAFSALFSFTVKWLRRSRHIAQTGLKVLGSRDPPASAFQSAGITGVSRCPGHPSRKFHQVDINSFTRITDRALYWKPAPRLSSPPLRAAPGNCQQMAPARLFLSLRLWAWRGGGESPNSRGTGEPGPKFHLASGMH
# Chain of UniProt Q6ZVM7 (Q6ZVM7 whole entry, looked up): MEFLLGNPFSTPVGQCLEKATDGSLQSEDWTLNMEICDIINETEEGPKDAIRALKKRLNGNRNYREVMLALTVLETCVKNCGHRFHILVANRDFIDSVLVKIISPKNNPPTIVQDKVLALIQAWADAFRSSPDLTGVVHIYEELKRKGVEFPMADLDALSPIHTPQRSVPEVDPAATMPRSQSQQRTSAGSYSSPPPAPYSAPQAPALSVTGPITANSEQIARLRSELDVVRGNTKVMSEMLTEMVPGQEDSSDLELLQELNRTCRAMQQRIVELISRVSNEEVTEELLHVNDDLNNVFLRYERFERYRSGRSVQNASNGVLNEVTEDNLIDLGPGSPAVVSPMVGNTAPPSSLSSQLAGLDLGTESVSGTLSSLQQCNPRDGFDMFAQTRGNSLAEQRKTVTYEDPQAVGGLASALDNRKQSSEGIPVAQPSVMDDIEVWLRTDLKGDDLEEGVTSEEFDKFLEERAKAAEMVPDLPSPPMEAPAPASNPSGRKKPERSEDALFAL
# Chain of UniProt Q9C037 (Q9C037 whole entry, looked up): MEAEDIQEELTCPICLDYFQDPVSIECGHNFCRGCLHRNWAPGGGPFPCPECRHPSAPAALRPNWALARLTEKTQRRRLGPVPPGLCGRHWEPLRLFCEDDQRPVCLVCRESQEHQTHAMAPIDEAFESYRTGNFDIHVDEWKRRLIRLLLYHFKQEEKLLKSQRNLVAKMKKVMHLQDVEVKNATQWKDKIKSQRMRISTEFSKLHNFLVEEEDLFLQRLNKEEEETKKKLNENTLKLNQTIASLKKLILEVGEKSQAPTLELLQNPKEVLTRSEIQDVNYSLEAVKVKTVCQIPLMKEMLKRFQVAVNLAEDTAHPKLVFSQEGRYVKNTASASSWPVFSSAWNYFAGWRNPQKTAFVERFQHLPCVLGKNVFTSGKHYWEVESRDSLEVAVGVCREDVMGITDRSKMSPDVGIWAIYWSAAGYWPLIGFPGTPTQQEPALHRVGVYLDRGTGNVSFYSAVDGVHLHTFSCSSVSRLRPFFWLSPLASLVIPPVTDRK
Target,log2 fold change (sotrastaurin),log2 fold change (Tubastatin A),log2 fold change [1],log2 fold change (defactinib),log2 fold change [2],log2 fold change (saracatinib),log2 fold change (rucaparib),log2 fold change [3],log2 fold change (encorafenib),log2 fold change (alvocidib)
WARS1 (UniProt G3V277),0.021,0.005,-0.052,0,0.14,,,,,
TXNRD1 isoform 7 (UniProt Q16881),0.019,,-0.364,-0.194,0.062,-0.202,0.263,0.065,-0.085,
TRIQK (UniProt Q629K1),-0.112,-0.094,,,,-0.014,,-0.045,,0.011
UBAP2L (UniProt F8W726),,-0.039,-0.05,,,,-0.006,,-0.021,
TOM1L2 (UniProt Q6ZVM7),-0.091,,-0.102,-0.072,0.058,-0.02,,-0.05,,-0.357 (active)
TSC2 (UniProt P49815),-0.085,0.437,-0.603,,,,-0.097,,0.042,-0.134
TTC26,,-0.033,,0.265,0.144,,,,,
TUBA4A (UniProt C9JJQ8),-0.084,0.147,,-0.215,-0.055,-0.148,0.186,0.131,0.078,-0.191
WDR4 isoform 3 (UniProt P57081),0.098,,,,,,,,,
XAB2 (UniProt Q9HCS7),,,,,,0.052,,0.073,,
UBE3B (UniProt Q7Z3V4),0.005,0.128,,,,-0.028,,-0.032,,0.122
TRABD (UniProt Q9H4I3),0.003,0.06,0.131,-0.096,-0.033,,0.073,,-0.01,-0.151
TRPT1 isoform 4 (UniProt Q86TN4),-0.208,,-0.069,,,,0.101,,0.036,
UCHL5 isoform 3 (UniProt Q9Y5K5),-0.292,-0.035,0.136,0.03,-0.254,,-0.08,,0.241,-0.156
WARS1 (UniProt G3V227),,-0.053,,-0.001,0.3,0.003,,0.021,,-0.065
TTC33 (UniProt Q6PID6),0.009,,0.012,0.013,0.054,-0.103,-0.008,-0.152,-0.014,0.041
TMEM179B (UniProt Q7Z7N9),0.151,0.036,0.044,,,,0.026,,-0.015,0.097
U2AF1L5 (UniProt P0DN76),,0.072,0.084,-0.409,0.107,-0.013,0.236,-0.023,0.23,
UBXN8 (UniProt O00124),0.027,-0.144,,0.065,-0.095,-0.054,-0.568 (active),-0.112,0.094,0.102

Target,log2 fold change (sotrastaurin),log2 fold change (Tubastatin A),log2 fold change [1],log2 fold change (defactinib),log2 fold change [2],log2 fold change (saracatinib),log2 fold change (rucaparib),log2 fold change [3],log2 fold change (encorafenib),log2 fold change (alvocidib)
TRIM4 (UniProt Q9C037),0.024,0.097,0.439 (active),-0.029,-0.108,,0.031,,0.04,-0.029
WDR75 (UniProt Q8IWA0),,0.173,,0.144,-0.197,-0.109,,0.162,,0.147
TMEM184C (UniProt Q9NVA4),0.139,0.022,,-0.049,0.118,0.022,0.028,-0.182,0.051,-0.123
USP48 (UniProt Q86UV5),-0.123,,-0.045,,,,-0.102,,0.318,
VWA3B isoform 6 (UniProt Q502W6),,-0.018,0.017,0.039,-0.04,0.042,-0.448,-0.076,0.095,0.079
TMEM41A (UniProt Q96HV5),-0.057,-0.068,0.008,0.003,-0.012,0.03,-0.009,-0.011,0.025,
UBA52 (UniProt P62987),-0.029,-0.004,-0.008,0.221,0.08,,0.421,,0.152,0.339
TVP23C (UniProt Q96ET8),,0,0.042,0.039,0.067,0.025,-0.205,0.015,0.129,-0.135
WARS1 (UniProt G3V5U1),0.315,,,,,,0.228,,-0.451,
"WDR46, A0A0G2JJL1",0.052,-0.095,0.007,0.408,-0.138,0.065,0.293,0.119,0.044,
TMEM268 isoform 3 (UniProt Q5VZI3),-0.103,0.131,-0.017,,,0.033,-0.021,0.046,-0.19,0.069
WARS1 (UniProt G3V3P2),0.336,,,,,,,,,
XRCC1 (UniProt P18887),-0.264,0.055,0.05,,,0.008,,0.148,,-0.029
TMEM9B (UniProt Q9NQ34),0.019,-0.033,-0.029,-0.029,-0.001,,-0.02,,0.063,0.075
VDAC1 (UniProt C9JI87),0.034,,-0.135,,,-0.027,-0.247,-0.189,-0.087,0.201
UTP20 (UniProt O75691),,-0.028,-0.051,,,,,,,
TMEM104 (UniProt Q8NE00),,,-0.007,,,-0.024,0.06,-0.122,0.056,-0.013
TOM1 (UniProt O60784),-0.033,0.002,-0.113,,,,,,,
